Assay results published in PubChem BioAssay (Tox21).
Several values for one entry are separate records, joined by “and”; a condition that tells them apart may be missing. Equal values may be shown once. Records with an inconclusive call do not appear. A structure can be active in one record and inactive in another. Activity calls are given as the source filed them. Unless noted, calls come from the whole dose curve; as a rule, active = well fitted curve in the direction sought with a large enough effect in the repeat runs; inconclusive = weak or mixed curves; inactive = no such curve, though single readings can be large; an effect the other way counts as inactive or inconclusive.

Tests used:
[1] = qHTS assay to identify small molecule agonists of the vitamin D receptor (VDR) signaling pathway - cell viability counter screen (AID 743224); note: nearly all actives have a fitted effect of over 50% in size; note: potency is the fitted concentration of half-maximal effect
How it was run: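 Counter screen for cytotoxicity: VDR-bla cells at 2,000 cells/well, 16 h compound exposure, then CellTiter-Glo luminescence after the beta-lactamase measurement.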

[2] = qHTS assay to identify small molecule agonists of the endoplasmic reticulum stress response signaling pathway - cell viability counter screen (AID 1159517; calls by dose curve; note: nearly all actives have a fitted effect of over 50% in size; note: potency is the fitted concentration of half-maximal effect)
How it was run: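 After overnight attachment, ESRE-bla HeLa cells were treated with Tox21 library compounds for 5 hr. CellTiter-Glo luminescence, read 30 min post-addition at room temperature, reported viability.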

[3] = qHTS assay to identify small molecule antagonists of the retinoid-related orphan receptor gamma (ROR-gamma) signaling pathway - cell viability counter screen (AID 1159520); note: nearly all actives have a fitted effect of over 50% in size; note: potency is the fitted concentration of half-maximal effect
How it was run: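 Cytotoxicity was read from cellular ATP (CellTiter-Glo luminescence) after 16 hr at 37 C with 1 uM doxycycline induction. The inducer was added 2 hr after compound transfer to Tet-on ROR gamma CHO cells.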

[4] = target: Nuclear receptor ROR-gamma (Homo sapiens) (UniProt P51449); assay: qHTS assay to identify small molecule antagonists of the retinoid-related orphan receptor gamma (ROR-gamma) signaling pathway (AID 1159521; note: nearly all actives have a fitted effect of over 50% in size; note: potency is the fitted concentration of half-maximal effect)
How it was run: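 CHO cells expressing RORγ under a TET-on promoter, luciferase under RORE control. Dox 1 uM final, 16 h; compounds added 2 h prior. Luminescence decrease measured.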

[5] = qHTS assay to identify small molecule agonists of the AP-1 signaling pathway - cell viability counter screen (AID 1159525; calls by dose curve; note: nearly all actives have a fitted effect of over 55% in size; note: potency is the fitted concentration of half-maximal effect)
How it was run: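 Intracellular ATP by Cell Titer Glo luminescence (30 min, RT) in the same ME-180 AP-1-bla wells after the 5 h compound exposure at 37 °C. Normalised to tetra n-octyl ammonium bromide and DMSO controls.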

[6] = qHTS assay to identify small molecule antagonists of the vitamin D receptor (VDR) signaling pathway - cell viability counter screen (AID 743225); note: nearly all actives have a fitted effect of over 50% in size; note: potency is the fitted concentration of half-maximal effect
How it was run: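 Luminescent cell viability (CellTiter-Glo) in VDR-bla HEK 293T cells after 16 h compound exposure at 37C in the presence of 3 nM final 1-alpha,25-dihydroxy vitamin D3.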

[7] = target: Retinoic acid receptor RXR-alpha (Homo sapiens) (UniProt P19793); assay: qHTS assay to identify small molecule agonists of the RXR signaling pathway (AID 1159527; calls by dose curve; note: nearly all actives have a fitted effect of over 35% in size)
How it was run: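 Beta-lactamase reporter assay, agonist format. Engineered HEK 293T line, charcoal-stripped FBS at 2%, overnight (16 hr) exposure, fluorescence at 460 and 530 nm after 405 nm excitation.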

[8] = qHTS assay to identify small molecule agonists of the RXR signaling pathway - cell viability counter screen (AID 1159529); note: nearly all actives have a fitted effect of over 50% in size; note: potency is the fitted concentration of half-maximal effect
How it was run: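 Same-well viability check after the LiveBLAzer FRET read: CellTiter-Glo added, luminescence measured after 30 min at room temperature. Reporter HEK 293T cells had been treated with compounds for 16 hr following a 5 hr preincubation.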

[9] = qHTS assay to identify small molecule agonists of the AP-1 signaling pathway (AID 1159526; calls by dose curve)

Measured: Potency

Chain of Retinoic acid receptor RXR-alpha (Homo sapiens) (P19793 whole entry, looked up): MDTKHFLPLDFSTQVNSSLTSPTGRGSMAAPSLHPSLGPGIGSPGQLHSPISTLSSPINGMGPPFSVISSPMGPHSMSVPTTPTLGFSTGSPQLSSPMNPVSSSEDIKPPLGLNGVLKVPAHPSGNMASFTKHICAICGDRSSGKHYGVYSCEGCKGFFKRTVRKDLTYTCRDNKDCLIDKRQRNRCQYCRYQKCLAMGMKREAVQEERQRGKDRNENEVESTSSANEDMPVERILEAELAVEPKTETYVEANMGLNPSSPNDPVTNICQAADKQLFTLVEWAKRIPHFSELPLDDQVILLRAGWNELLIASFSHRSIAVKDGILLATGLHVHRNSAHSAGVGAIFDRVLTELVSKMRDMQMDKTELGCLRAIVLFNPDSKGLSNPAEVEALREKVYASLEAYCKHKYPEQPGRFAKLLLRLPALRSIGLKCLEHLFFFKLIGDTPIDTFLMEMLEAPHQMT

Nc1ccc2cc3ccc(N)cc3nc2c1
24.5 µM (active) and inactive: [1]
active: [3] 26.6 µM
inactive: [2] | [4] | [5]

CCC1(c2cnc[nH]2)Cc2ccccc2C1
not listed: [9]
inactive: all other assays above

CCN=C1C=CC(=C(c2ccc(N(CC)CC)cc2)c2ccc(N(CC)CC)cc2)c2ccccc21
active: [2] 38.7 µM | [3] 6.82 µM | [4] 2.71 µM | [5] 38.7 µM | [8] 15.4 µM

CCc1cccc(C)c1
not listed: [7] | [9]
inactive: all other assays above

CCCCCCCOC(=O)c1ccc(O)cc1
inactive: [3] | [4]
active: [6] 38.9 µM | [2] 54.9 µM | [5] 49 µM | [8] 55 µM

C=C1C(C)(C)[C@@]2(Cl)C(Cl)[C@]1(Cl)C(Cl)(Cl)C2(Cl)Cl (some centres undefined)
active: [1] 38.2 µM | [2] 48.1 µM | [3] 67.3 µM | [4] 47.7 µM | [5] 48.1 µM | [8] 19.1 µM

C/C=C/C(=O)Oc1c(CCCCCC(C)C)cc([N+](=O)[O-])cc1[N+](=O)[O-]
active: [2] 21.9 µM | [3] 19.3 µM | [4] 6.11 µM | [8] 24.5 µM

C[C@@]12C(=O)OC(=O)[C@]1(C)C1CCC2O1
active: [3] 4.22 µM | [4] 4.22 µM
inactive: [2] | [8]

COc1cc(C=C2CCC/C(=C\c3ccc(O)c(OC)c3)C2=O)ccc1O
inactive: [2]
active: [3] 29.8 µM | [5] 26.8 µM

O=C(Nc1ccc(Cl)cc1)Nc1ccc(Cl)c(C(F)(F)F)c1
active: [6] 12 µM | [2] 21.3 µM | [3] 23.7 µM | [4] 7.5 µM | [5] 16.9 µM | [8] 12 µM

COC(=O)NCCC[Si](OC)(OC)OC
active: [1] 49 µM | [4] 54.5 µM
inactive: [6] | [2] | [3] | [5]

CCCCCCOc1cc(C)c(O)c(C)c1C
active: [1] 39.4 µM | [6] 35.1 µM | [2] 55.6 µM | [3] 61.9 µM | [4] 49.2 µM | [5] 44.2 µM | [8] 35.1 µM

COc1cc(C(=O)NS(=O)(=O)c2ccccc2C)ccc1Cc1cn(C)c2ccc(NC(=O)OC3CCCC3)cc12
not listed: [5] | [7] | [9]
inactive: all other assays above

CC(C)(C)CC(C)(C)c1ccccc1O
active: [6] 22 µM | [2] 49.2 µM | [3] 61.4 µM | [4] 68.9 µM | [5] 43.9 µM | [8] 39.1 µM

Clc1ccc(C(c2ccccc2Cl)C(Cl)Cl)cc1 (centres undefined)
active: [2] 49 µM | [5] 43.6 µM and 23.9 µM | [8] 34.7 µM and 23.9 µM
inactive: [6] | [3] | [4]
49 µM (active) and inactive: [1]

O=C(NO)c1ccccc1
inactive: [1] | [2] | [3] | [4] | [5]

c1ccc(Sc2ccccc2)cc1
active: [1] 49 µM | [2] 43.6 µM
inactive: [3] | [4] | [5]

CCCCCCCCCCCCCC[n+]1ccccc1
active: [1] 24.5 µM | [6] 24.5 µM | [2] 17.4 µM | [3] 61.1 µM | [4] 4.86 µM | [5] 49 µM | [8] 12.3 µM

CCCCCCCCCC(=O)N(C)C
not listed: [7]
inactive: all other assays above

Cc1cc2c(C(C)C)c(O)c(O)c(C=O)c2c(O)c1-c1c(C)cc2c(C(C)C)c(O)c(O)c(C=O)c2c1O
active: [1] 11.9 µM | [6] 9.52 µM | [2] 10.7 µM | [3] 26.6 µM | [4] 10.6 µM | [8] 21.3 µM
inactive: [5]

C=C(c1ccc(C(=O)O)cc1)c1cc2c(cc1C)C(C)(C)CCC2(C)C
21.9 µM (active) and inactive: [1]
active: [2] 24.5 µM and 19 µM | [3] 30.6 µM | [4] 24.3 µM and 23.7 µM | [5] 30.9 µM | [8] 49 µM and 23.9 µM
